Compound activity deposited in PubChem BioAssay by National Center for Advancing Translational Sciences (NCATS).
D2 PAM-1: human D2 receptor positive allosteric modulation | P14416 | DiscoveRx D2 beta-arrestin cells, luminescence, 90 min; 100% = 57 uM dopamine signal | potentiation, % (concentration not given with the values) | actives 0.23% (n = 360,000); in the data active = potentiation above about 50%; inconclusive = mostly about 30% to 49%
Target sequence (P14416 whole entry, looked up): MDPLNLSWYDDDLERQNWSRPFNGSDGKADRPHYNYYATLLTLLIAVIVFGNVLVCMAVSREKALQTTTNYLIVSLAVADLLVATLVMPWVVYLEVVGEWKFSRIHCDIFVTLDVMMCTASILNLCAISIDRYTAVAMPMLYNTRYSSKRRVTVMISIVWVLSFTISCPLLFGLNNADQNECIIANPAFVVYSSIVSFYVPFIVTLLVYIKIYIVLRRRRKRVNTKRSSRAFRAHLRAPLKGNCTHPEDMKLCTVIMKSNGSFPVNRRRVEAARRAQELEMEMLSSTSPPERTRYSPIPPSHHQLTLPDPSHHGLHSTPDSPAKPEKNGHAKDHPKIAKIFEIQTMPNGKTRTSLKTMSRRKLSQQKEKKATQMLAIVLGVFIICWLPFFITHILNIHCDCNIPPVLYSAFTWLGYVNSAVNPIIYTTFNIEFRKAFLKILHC
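PathHunter D2 cells, attached overnight at 37 deg C, received compound in DMSO plus dopamine at EC20 (50 nM final) for 90 min at 37 deg C. Beta-arrestin recruitment was read as luminescence after 1 h with detection reagent at ambient temperature.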
D2 ag-1: human D2 receptor agonism in beta-arrestin assay. AID 624465. P14416. activation, % (concentration not given with the values). DiscoveRx PathHunter D2 beta-arrestin, luminescence, 90 min; 100% = 57 uM dopamine signal. actives 0.084% (n = 360,000); in the data active = activation above about 40%; inconclusive = between about 15% and that limit
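DiscoveRx PathHunter D2 beta-arrestin cells (2,100/well) attached overnight, then compound-stimulated 90 min at 37 C in HBSS/10 mM HEPES/0.1% Tween-20 buffer; beta-galactosidase complementation read by luminescence after 1 h at ambient temperature. Dopamine 57 uM final (EC100) as control.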
D2 antagonist: D2 dopamine receptor (human) antagonism. P14416. HEK293 TREx D2 cells, calcium flux, dopamine EC80. inhibition, % at 10 µM. actives 2% (n = 340,000); in the data active = inhibition above about 30%; inactive = below that, where a call was filed; note: 0% is about no effect
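Measurement of antagonist activity uses fluorescent calcium dye in inducible HEK293 T-REx D2 cells: 10 s baseline, compound addition with 180 s read, EC80 dopamine addition with a further 180 s read.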
D2 PAM-2: positive allosteric modulators of human D2 dopamine receptor; HEK293 T-REx D2, calcium flux, EC20 dopamine potentiation; potentiation, % at 10 µM; P14416; actives 0.34% (n = 340,000); AID 485347;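 active = potentiation over 3 SD above the plate norm, cut at about 30% in these data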; note: 0% is about no effect
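Using a no-wash calcium dye in inducible, force-coupled HEK293 Trex cells expressing D2, we tracked fluorescence each second for 180 s after compound, then for 180 s after EC20 dopamine to detect augmented signalling.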
D2 ag-2: D2 dopamine receptor (human) agonism; P14416; HEK293 T-REx D2 cells, calcium flux agonist mode; activation, % at 2 µM; actives 0.53% (n = 340,000); AID 485358;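 active = activation over 3 SD above normal in the single-dose calcium agonist read, cut at about 30% in these data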; note: 0% is about no effect
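HEK293 Trex D2 cells, tetracycline-induced, o/n 30 C 5% CO2; no-wash Ca dye, RT 30–90 min; 10-cycle baseline, 23 nl cpd added, kinetic Ca read 180 s; agonist hits = positive Ca response.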
Numbers without * were called inactive; ? = inconclusive; · = not tested or not shown. This is a sample that favours compounds with a hit; in the whole collection about 2.4% have one here.

SMILES	D2 PAM-1	D2 ag-1	D2 antagonist	D2 PAM-2	D2 ag-2
O=C(NCCc1ccc(Cl)cc1)c1cnc2sc(N3CCOCC3)nn2c1=O	·	·	·	1.7	-0.1
Cc1cc(C(=O)NCc2ccc(S(N)(=O)=O)cc2)c(C)o1	-3.9	-1.8	30.5*	-4.3	-0.3
Cc1nn(-c2ccc(Cl)cc2)c2sc(C(=O)N3CCN(c4ccccn4)CC3)cc12	-6.6	1.0	1.0	31.6*	-1.4
Cc1ccc(C(=O)CN(C(=O)c2ccc(Cl)cc2)N2C(=O)c3ccccc3C2=O)cc1	-2.8	-0.7	-7.3	-1.7	-0.7
CCC(C(=O)Nc1cc(OC)c(NC(=O)c2ccccc2)cc1OC)c1ccccc1 (stereo not given)	-2.8	0.6	41.9*	15.9	-0.8
CCNC(=O)C1CCCN(C(=O)c2ccc(C(=O)OC)cc2)CC1 (stereo not given)	0.9	-6.8	·	·	·
O=[N+]([O-])c1ccc(CNc2ccc(Cl)cc2)s1	?	11.1	95.9*	4.4	-1.9
O=S(=O)(Nc1cccc(F)c1)c1ccc2[nH]c3c(c2c1)CCCCC3	·	·	·	-7.3	0.1
c1ccc(OCCNc2nc(NCC3CC3)nc3cc(-c4ccccc4)sc23)cc1	-20.1	44.0*	·	·	·
C/C(=N\NC(=O)c1ccccc1F)c1ccc2c(c1)Nc1ccccc1S2	87.2*	?	-4.4	-2.5	0.1
CCc1ccccc1N1C(=O)N(Cc2ccc(C#N)cc2)c2ccccc2S1(=O)=O	·	·	·	12.9	1.1
COC(=O)c1ccccc1NC(=O)Cn1c(=O)n(CCCC(=O)NCc2ccccc2Cl)c(=O)c2ccccc21	·	·	·	-5.2	0.4
Cc1ccc(-c2cn3c(n2)sc2cc(C(=O)NCc4cccs4)ccc23)cc1	·	·	·	6.5	0.0
COc1cc(NC(=O)CC(C)S(=O)(=O)c2cc3c4c(c2)CCN4C(=O)CC3)cc(OC)c1 (stereo not given)	·	·	·	-4.2	·
Cc1cc(C)n(CC2CC(=O)N(c3cc(Cl)cc(Cl)c3)C2=O)n1 (stereo not given)	7.9	-0.2	30.5*	-4.7	0.4
COc1cc(NC(=S)N2CCN(c3ccccn3)CC2)cc(OC)c1OC	-3.7	0.7	·	·	·
CSc1ccc(CCNC(=O)CCc2c(C)nc3cc(-c4ccccc4)nn3c2C)cc1	·	·	·	5.7	1.2
CCOC(=O)C1CCCN(Cc2nc(N)nc(Nc3ccccc3)n2)C1 (stereo not given)	-36.0	-3.3	46.4*	-20.3	0.3
COc1ccc(C)cc1NS(=O)(=O)c1ccc2c(c1)[C@H]1C=CC[C@H]1[C@@H](c1cccc(Cl)c1)N2	·	·	·	-2.5	0.7
Cc1cc(C)n(-c2nc3cc(Cl)ccc3nc2N2CCN(c3cccc(C)c3C)CC2)n1	·	·	·	8.6	-0.1
CCCNC(=O)c1ccc2c(=O)c(O)c(-c3ccc(F)cc3)[nH]c2c1	1.0	1.8	·	·	·
CN1CCN(Cc2cc(=O)oc3ccc(Cl)cc23)CC1	-15.0	-4.1	44.8*	-6.2	1.0
CCOc1ccc(CNc2ccc(N3CCN(Cc4ccccc4)CC3)cc2)cc1	-23.1	2.7	59.0*	-8.4	0.0
FC(F)(F)c1cccc(N2CCN(Cc3ccoc3)CC2)c1	-14.1	-1.4	102.5*	-29.2	0.4
O=C(CSc1cn(CC(=O)N2CCCC2)c2ccccc12)Nc1ccccc1C(F)(F)F	·	·	·	2.6	·
SMILES	D2 PAM-1	D2 ag-1	D2 antagonist	D2 PAM-2	D2 ag-2
O=C(Nc1cccc2nsnc12)c1ccc(-c2cccc(Cl)c2)o1	51.4*	0.7	-9.6	0.9	-0.7
O=C(NCc1ccc(Cl)cc1)c1ccc(NC(=O)N2CC3CCCN3c3ccccc32)cc1 (stereo not given)	·	·	·	-6.3	-0.4
Cc1nc2c(C(=O)NCCC(C)C)c[nH]n2c(=O)c1Cc1ccccc1F	4.7	3.3	37.1*	5.1	0.8
CC(C)C[C@H]1CN=C(Nc2ccccc2)N1CCc1ccc(F)cc1	-67.1	-0.7	73.5*	-18.0	59.4*
O=C(CCCCCn1c(=O)[nH]c2ccsc2c1=O)N1CCN(C2CCCCC2)CC1	-1.2	-2.0	52.8*	-4.7	10.3
COc1ccc(CN(C)C(=O)C2CSC3(C)CCC(=O)N23)cc1 (stereo not given)	9.7	-2.4	7.6	-2.0	0.3
COc1ccc(CC(C)N2CCN(c3ccccc3OC)CC2)cc1OC (stereo not given)	-15.9	-1.8	88.6*	-25.3	22.1
Cc1cc2c(cc1C)NC(c1c(C)n(C)n(-c3ccccc3)c1=O)C1=C(CC(C)(C)CC1=O)N2 (stereo not given)	-70.4	-19.3	13.3	8.0	34.4*
Cc1cccc(NS(=O)(=O)c2cc3c(cc2C)n(C)c(=O)c(=O)n3C)c1	0.4	2.7	25.9	-11.3	36.2*
N#C/C(=C/c1ccc(N2CCCCC2)o1)C(=O)Nc1ccc2ccccc2c1	-17.2	-9.1	47.0*	-14.8	105.5*
CC(C)NC(=O)COc1coc(CN2CCN(Cc3ccccc3)CC2)cc1=O	-2.0	0.8	-4.4	1.1	1.6
Cc1ccccc1-n1cc(CNCc2c(C(=O)N(C)C)nc3ccc(Cl)cn23)cn1	-25.3	-4.8	1.1	-1.4	0.1
COc1ccc(NC(=O)CN(C)C(=O)c2oc3ccccc3c2C)cc1	-3.3	-1.5	31.0*	-3.0	-1.0
CCOC(=O)C1CCN(c2ccccc2CN2CCN(c3ccccc3OCC)CC2)CC1	-24.1	-14.5	61.3*	-18.1	0.0
CCCOc1ccc(C(=O)Nc2cc3c(cc2N2CCOCC2)n(C)c(=O)n3C)cc1	·	·	·	-0.6	-0.1
COc1cc(NC(=O)c2ccc3c(c2)OCO3)ccc1NC(=O)C(C)C	-5.8	-4.5	64.3*	-1.6	-0.7
COc1ccc(Br)cc1/C=C/C(=O)Nc1ccc2ccccc2c1	-9.3	-0.5	-21.6	-19.3	-0.2
O=C(NCc1ccc(F)cc1)C1CCN(S(=O)(=O)c2cccc3nonc23)CC1	-2.0	-1.6	-7.5	31.9*	-0.1
CCOc1ccccc1N1CCN(Cc2ccc(OC)c(OC)c2OC)CC1	-20.3	-1.4	23.2	0.9	-3.2
O=S1(=O)CC(O)C(NCCO)C1 (stereo not given)	-1.7	0.7	-47.8	-1.8	1.0
COc1ccccc1/C=N\Nc1cn[nH]c(=O)c1Cl	-2.5	0.3	30.1*	-0.4	-1.6
Cc1sc(N/N=C/c2cccs2)nc1-c1ccccc1	66.4*	?	-15.5	-9.3	0.4
Cc1cccc(C)c1NC(=O)CCCSc1nc2ccccc2s1	-20.8	-3.4	-3.5	7.6	-0.6
